# According to PubChem BioAssay (EPA / NIEHS):
# Inconclusive results are not listed. More than one record can exist for a structure, and the calls need not agree. Active and inactive are the calls of the source. Rule for the calls, unless noted: active = hit-call score of the fitted dose curve at least 0.9, where 1 is the maximum; inactive = score below 0.9.
# Assays:
# [1] = target: Nuclear respiratory factor 1 (Homo sapiens) (UniProt Q16656); test: ATG_NRF1_CIS: Attagene CIS-FACTORIAL HepG2 Assay for human Nuclear Respiratory Factor 1 (NRF1) Orphan Gene (AID 2282987); conditions: HepG2 NRF1 cis-element reporter, Attagene multiplex; actives raise or lower the signal
# Chain of Nuclear respiratory factor 1 (Homo sapiens) (Q16656 whole entry, looked up): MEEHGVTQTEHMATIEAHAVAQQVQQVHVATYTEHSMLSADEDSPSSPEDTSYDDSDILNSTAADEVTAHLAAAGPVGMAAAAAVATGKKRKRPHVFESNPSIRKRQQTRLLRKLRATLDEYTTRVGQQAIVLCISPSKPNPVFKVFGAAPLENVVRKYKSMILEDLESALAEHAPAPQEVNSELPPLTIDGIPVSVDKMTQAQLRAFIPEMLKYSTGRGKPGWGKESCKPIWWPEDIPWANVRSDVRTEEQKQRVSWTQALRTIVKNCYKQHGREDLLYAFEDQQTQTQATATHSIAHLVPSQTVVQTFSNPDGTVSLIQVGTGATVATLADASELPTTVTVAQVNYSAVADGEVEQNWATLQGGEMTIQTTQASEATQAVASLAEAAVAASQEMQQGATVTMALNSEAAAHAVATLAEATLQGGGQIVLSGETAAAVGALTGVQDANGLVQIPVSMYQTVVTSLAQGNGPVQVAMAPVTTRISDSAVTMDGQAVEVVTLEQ
# Outline: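 Human hepatoma HepG2 cells carrying transfected promoter-regulated reporter units were incubated with test chemicals for 24 h. Reporter transcripts were measured by RT-PCR plus capillary electrophoresis, and endpoints derived by bidirectional fitting with DMSO as baseline.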
# [2] = ATG_NFI_CIS: Attagene CIS-FACTORIAL HepG2 Assay for human Nuclear Factor I (NFI) (AID 2282989); conditions: HepG2 cis-regulatory reporter, NFI response element transcription; actives raise or lower the signal
# Outline: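 Cells: human liver HepG2, transiently transfected with promoter-regulated reporter transcription units. Exposure 24 h. Detection: fluorescent RT-PCR products separated by capillary electrophoresis, normalised to DMSO negative control.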
# [3] = target: Myc proto-oncogene protein (Homo sapiens) (UniProt P01106); test: ATG_Myc_CIS: Attagene CIS-FACTORIAL HepG2 Assay for human Myelocytomatosis (Myc) Proto-Oncogene Transcription Factor (AID 2282990); conditions: HepG2, Attagene cis-reporter transcription factor activity; actives raise or lower the signal
# Chain of Myc proto-oncogene protein (Homo sapiens) (P01106 whole entry, looked up, the tested form may be a part): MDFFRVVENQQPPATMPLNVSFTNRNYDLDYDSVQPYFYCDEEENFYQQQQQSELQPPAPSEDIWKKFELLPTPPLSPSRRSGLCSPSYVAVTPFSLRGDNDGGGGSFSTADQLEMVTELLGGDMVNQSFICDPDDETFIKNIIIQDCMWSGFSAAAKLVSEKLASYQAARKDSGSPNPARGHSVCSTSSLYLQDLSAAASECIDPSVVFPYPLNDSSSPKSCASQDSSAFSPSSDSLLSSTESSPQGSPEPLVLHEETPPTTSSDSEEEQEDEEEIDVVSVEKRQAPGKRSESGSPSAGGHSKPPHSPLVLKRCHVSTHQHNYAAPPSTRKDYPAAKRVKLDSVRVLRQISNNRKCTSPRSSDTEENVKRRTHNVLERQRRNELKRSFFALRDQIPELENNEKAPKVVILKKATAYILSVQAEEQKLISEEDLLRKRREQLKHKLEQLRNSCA
# Outline: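 After 24 h chemical treatment of HepG2 cells carrying multiplexed cis-regulated reporter constructs, reporter transcripts quantified by RT-PCR and capillary electrophoresis of fluorescent fragments. Gain or loss fitted against DMSO baseline.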
# [4] = ATG_NF_kB_CIS: Attagene CIS-FACTORIAL HepG2 Assay for human Nuclear Factor Kappa B (NF-kB) (AID 2282991); conditions: HepG2 Attagene cis-factorial NF-kB reporter mRNA; actives raise or lower the signal
# Outline: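 Multiplexed cis-reporter assay in transiently transfected HepG2. 24 h treatment; RNA isolated, RT-PCR, labelled fragments resolved by CE. DMSO baseline.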
# [5] = ATG_NRF2_ARE_CIS: Attagene CIS-FACTORIAL HepG2 Assay for human Nuclear Factor Erythroid 2 Related Factor 2 (NFR2) response to Antioxidant Response Elements (ARE) (AID 2282992); conditions: HepG2 Attagene ARE/NRF2 reporter, transcription factor activity; actives raise or lower the signal;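 for AC50: reporter mRNA level measured by RT-PCR and capillary electrophoresis fluorescence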
# Outline: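 Transient MRTU transfection of HepG2; 24 h compound exposure; TriZol RNA, RT with oligo(dT), PCR, 6-FAM primer extension, HpaI cut, CE. Bidirectional fit vs DMSO.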
# [6] = ATG_Oct_MLP_CIS: Attagene CIS-FACTORIAL HepG2 Assay for human Octamer-Binding Transcription Factor (Oct) (AID 2282993); conditions: HepG2 Attagene cis-factorial Oct reporter, mRNA; actives raise or lower the signal
# Outline: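 HepG2, transient MRTU transfection, cis promoter elements; 24 h dosing; RT-PCR/CE fluorescence read-out of reporter mRNA; fit both directions vs DMSO.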
# [7] = target: Cellular tumor antigen p53 (Homo sapiens) (UniProt P04637); test: ATG_p53_CIS: Attagene CIS-FACTORIAL HepG2 Assay for human p53 Transcription Factor (AID 2282994); conditions: HepG2 p53 cis-element reporter, Attagene mRNA; actives raise or lower the signal
# Chain of Cellular tumor antigen p53 (Homo sapiens) (P04637 whole entry, looked up): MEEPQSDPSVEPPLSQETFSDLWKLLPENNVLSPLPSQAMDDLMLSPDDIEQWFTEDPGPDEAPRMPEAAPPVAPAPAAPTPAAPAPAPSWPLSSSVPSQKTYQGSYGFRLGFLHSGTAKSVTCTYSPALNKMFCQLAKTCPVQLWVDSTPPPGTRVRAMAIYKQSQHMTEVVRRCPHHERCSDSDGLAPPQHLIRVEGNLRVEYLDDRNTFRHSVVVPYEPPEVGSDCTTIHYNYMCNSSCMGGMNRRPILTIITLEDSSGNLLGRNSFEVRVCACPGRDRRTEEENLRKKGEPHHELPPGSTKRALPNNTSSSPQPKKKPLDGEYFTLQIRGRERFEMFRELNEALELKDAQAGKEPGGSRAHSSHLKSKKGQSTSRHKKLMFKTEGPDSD
# Outline: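 HepG2, transient MRTU transfection (cis promoter elements, endogenous TFs); 24 h dosing; RNA isolation, RT-PCR, 6-FAM primer extension, HpaI digest, CE fluorescence; bidirectional fit vs DMSO.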
# [8] = BSK_3C_TissueFactor: BioMAP Diversity Plus: 3C Assay for Tissue Factor Biomarker Activity (AID 2282997); conditions: BioMAP 3C HUVEC, tissue factor biomarker readout; actives raise or lower the signal
# Outline: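 Endothelial monolayers (human umbilical vein, primary) are dosed, incubated 24 h, and assayed for Tissue Factor by ELISA; DMSO serves as negative control for bidirectional fitting.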
# [9] = BSK_3C_uPAR: BioMAP Diversity Plus: 3C Assay for Urokinase-type plasminogen activator receptor (uPAR) Biomarker Activity (AID 2282998); conditions: BioMAP 3C HUVEC, uPAR biomarker ELISA; actives raise or lower the signal
# Outline: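 A multiplexed primary-cell system built on human umbilical vein endothelium was used, with chemical present for 24 h before reading. Cell-surface uPAR was detected by ELISA; signal change in either direction counted against DMSO.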
# [10] = BSK_4H_Eotaxin3: BioMAP Diversity Plus: 4H Assay for Eotaxin 3 Biomarker Activity (AID 2283000); conditions: primary human endothelial cells (HUVEC); actives raise or lower the signal;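 note: CCL26 protein level quantified by ELISA in parallel with SRB cytotoxicity check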
# Outline: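 ELISA quantitation of CCL26 (Eotaxin-3) protein from chemically dosed human vascular endothelial cells at 24 h; increases and decreases both scored relative to DMSO-treated baseline.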
# [11] = target: human Peroxisome Proliferator-activated Receptor delta (PPARd), PPARD (gene 5467) (UniProt Q03181); test: ATG_PPARd_TRANS: Attagene TRANS-FACTORIAL HepG2 Assay for human Peroxisome Proliferator-activated Receptor delta (PPARd) (AID 2283002; active = hit-call score of the fitted dose curve at least 0.9, where 1 is the maximum)
# Chain of human Peroxisome Proliferator-activated Receptor delta (PPARd), PPARD (gene 5467) (Q03181 whole entry, looked up, the tested form may be a part): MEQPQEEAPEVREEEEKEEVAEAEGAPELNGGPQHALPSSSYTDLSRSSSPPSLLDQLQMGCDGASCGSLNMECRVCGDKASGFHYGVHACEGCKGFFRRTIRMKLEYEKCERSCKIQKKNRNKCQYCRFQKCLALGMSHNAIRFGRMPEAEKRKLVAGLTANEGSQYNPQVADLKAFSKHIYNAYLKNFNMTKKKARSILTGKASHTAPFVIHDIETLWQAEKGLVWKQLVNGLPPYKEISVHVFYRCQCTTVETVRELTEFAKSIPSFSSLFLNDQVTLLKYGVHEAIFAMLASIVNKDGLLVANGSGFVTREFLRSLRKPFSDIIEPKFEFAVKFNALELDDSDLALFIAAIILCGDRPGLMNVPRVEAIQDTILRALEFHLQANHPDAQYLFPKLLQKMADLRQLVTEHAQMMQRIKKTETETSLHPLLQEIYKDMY
# Outline: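 Read-out is induced reporter mRNA, quantified by RT-PCR with fluorescent labelling and capillary electrophoresis after 24 h dosing. Cells are HepG2 transiently carrying multiple GAL4-UAS reporter units driven by exogenous NR-GAL4 chimeras; DMSO serves as baseline.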
# [12] = read-out: Intercellular Adhesion Molecule 1 (ICAM1), ICAM1 (gene 3383); test: BSK_3C_ICAM1: BioMAP Diversity Plus: 3C Assay for Intercellular Adhesion Molecule 1 (ICAM1) Biomarker Activity (AID 2283003); conditions: primary human endothelial cells (HUVEC); actives raise or lower the signal
# Outline: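 Primary human umbilical vein endothelial cells in the BioMAP 3C system were exposed to chemicals for 24 h, then ICAM-1 was quantified by ELISA. Activity was fitted bidirectionally against the DMSO negative control baseline.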
# [13] = BSK_3C_Proliferation: Cell Proliferation Assessment in the BioMAP Diversity Plus: 3C Assay (AID 2283006); conditions: primary human endothelial cells (HUVEC);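 for AC50: potency may reflect either rise or fall in cell number versus DMSO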
# Outline: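 Human umbilical vein endothelial cells were grown sub-confluent and exposed to chemical for 48 h, then fixed with 10% TCA and stained with 0.1% sulforhodamine B; absorbance at 560 nm gave relative cell number, fitted bidirectionally against DMSO baseline.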
# [14] = target: Nuclear receptor subfamily 1 group I member 2 (Homo sapiens) (UniProt O75469); test: ATG_PXR_TRANS: Attagene TRANS-FACTORIAL HepG2 Assay for human Pregnane X Receptor (PXR) (AID 2283008; active = hit-call score of the fitted dose curve at least 0.9, where 1 is the maximum)
# Chain of Nuclear receptor subfamily 1 group I member 2 (Homo sapiens) (O75469 whole entry, looked up, the tested form may be a part): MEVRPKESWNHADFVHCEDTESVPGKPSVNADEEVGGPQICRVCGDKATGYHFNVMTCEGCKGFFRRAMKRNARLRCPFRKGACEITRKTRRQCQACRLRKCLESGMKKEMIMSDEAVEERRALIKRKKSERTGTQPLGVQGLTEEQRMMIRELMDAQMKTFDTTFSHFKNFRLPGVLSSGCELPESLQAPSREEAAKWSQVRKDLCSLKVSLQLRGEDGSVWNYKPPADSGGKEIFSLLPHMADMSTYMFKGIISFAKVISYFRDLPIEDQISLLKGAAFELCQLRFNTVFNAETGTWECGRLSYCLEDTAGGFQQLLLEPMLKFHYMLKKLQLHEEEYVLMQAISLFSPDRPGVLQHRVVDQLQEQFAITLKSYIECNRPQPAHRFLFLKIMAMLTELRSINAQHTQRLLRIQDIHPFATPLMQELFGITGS
# Outline: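 Read-out is fluorescence of labelled reporter cDNA fragments separated by capillary electrophoresis after RT-PCR and HpaI digestion. Source: HepG2 cells carrying PXR-GAL4/UAS reporter constructs, treated 24 h; activity fitted upward relative to DMSO.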
# [15] = target: Retinoic acid receptor alpha (Homo sapiens) (UniProt P10276); test: ATG_RARa_TRANS: Attagene TRANS-FACTORIAL HepG2 Assay for human Retinoic Acid Receptor alpha (RARa) (AID 2283005; active = hit-call score of the fitted dose curve at least 0.9, where 1 is the maximum)
# Chain of Retinoic acid receptor alpha (Homo sapiens) (P10276 whole entry, looked up, the tested form may be a part): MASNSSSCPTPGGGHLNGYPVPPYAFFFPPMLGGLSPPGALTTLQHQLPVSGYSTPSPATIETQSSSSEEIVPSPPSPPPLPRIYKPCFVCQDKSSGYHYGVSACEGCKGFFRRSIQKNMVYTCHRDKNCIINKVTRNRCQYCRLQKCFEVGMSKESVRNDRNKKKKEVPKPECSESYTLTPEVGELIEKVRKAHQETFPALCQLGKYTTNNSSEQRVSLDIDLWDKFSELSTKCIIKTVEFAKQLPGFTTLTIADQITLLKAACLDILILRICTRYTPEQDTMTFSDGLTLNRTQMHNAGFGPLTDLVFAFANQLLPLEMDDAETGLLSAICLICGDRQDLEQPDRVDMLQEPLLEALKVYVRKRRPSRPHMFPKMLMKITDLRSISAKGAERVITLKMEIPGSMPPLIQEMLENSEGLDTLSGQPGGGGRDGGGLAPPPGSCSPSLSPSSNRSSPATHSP
# Outline: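 Reporter transcripts, measured by RT-PCR with fluorescent labeling and capillary electrophoresis after 24 h dosing, reflect activity of an exogenous human RARa–GAL4 fusion in transiently transfected HepG2. Fitted for increase relative to DMSO.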
# [16] = target: human Retinoic Acid Receptor gamma (RARg), RARG (gene 5916) (UniProt P13631); test: ATG_RARg_TRANS: Attagene TRANS-FACTORIAL HepG2 Assay for human Retinoic Acid Receptor gamma (RARg) (AID 2283009; active = hit-call score of the fitted dose curve at least 0.9, where 1 is the maximum)
# Chain of human Retinoic Acid Receptor gamma (RARg), RARG (gene 5916) (P13631 whole entry, looked up, the tested form may be a part): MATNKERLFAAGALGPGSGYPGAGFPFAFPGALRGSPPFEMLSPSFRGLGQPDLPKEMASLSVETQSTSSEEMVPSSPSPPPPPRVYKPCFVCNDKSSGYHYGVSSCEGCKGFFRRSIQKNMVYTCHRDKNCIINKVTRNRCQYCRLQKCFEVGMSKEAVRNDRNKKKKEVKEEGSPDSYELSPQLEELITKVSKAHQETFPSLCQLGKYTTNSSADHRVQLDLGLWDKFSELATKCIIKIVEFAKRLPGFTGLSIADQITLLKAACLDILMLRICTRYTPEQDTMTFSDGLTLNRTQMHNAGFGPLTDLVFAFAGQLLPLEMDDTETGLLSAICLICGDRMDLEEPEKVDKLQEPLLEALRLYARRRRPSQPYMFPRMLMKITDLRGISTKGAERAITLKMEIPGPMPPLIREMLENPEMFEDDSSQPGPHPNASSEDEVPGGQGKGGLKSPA
# Outline: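 HepG2 cells transiently transfected with multiplexed reporter units expressing chimeric RARg-GAL4 and GAL4-UAS-driven reporters; 24 h compound exposure. Reporter mRNA quantified by RT-PCR with fluorescent labelling and capillary electrophoresis; gain-of-signal fitted relative to DMSO baseline.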
# [17] = BSK_3C_VCAM1: BioMAP Diversity Plus: 3C Assay for Vascular cell adhesion molecule 1 (VCAM1) Biomarker Activity (AID 2282999); conditions: BioMAP 3C HUVEC, VCAM1 ELISA, cytokine-stimulated; actives raise or lower the signal
# Outline: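 Endothelial cells from human umbilical vein are treated with test chemical. At 24 h, VCAM-1 is measured by ELISA, and responses in either direction are fitted relative to DMSO.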
# [18] = target: human Peroxisome Proliferator-activated Receptor alpha (PPARa), PPARA (gene 5465) (UniProt Q07869); test: ATG_PPARa_TRANS: Attagene TRANS-FACTORIAL HepG2 Assay for human Peroxisome Proliferator-activated Receptor alpha (PPARa) (AID 2283001; active = hit-call score of the fitted dose curve at least 0.9, where 1 is the maximum;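 for AC50: potency for gain of reporter signal over DMSO so agonist or activator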)
# Chain of human Peroxisome Proliferator-activated Receptor alpha (PPARa), PPARA (gene 5465) (Q07869 whole entry, looked up, the tested form may be a part): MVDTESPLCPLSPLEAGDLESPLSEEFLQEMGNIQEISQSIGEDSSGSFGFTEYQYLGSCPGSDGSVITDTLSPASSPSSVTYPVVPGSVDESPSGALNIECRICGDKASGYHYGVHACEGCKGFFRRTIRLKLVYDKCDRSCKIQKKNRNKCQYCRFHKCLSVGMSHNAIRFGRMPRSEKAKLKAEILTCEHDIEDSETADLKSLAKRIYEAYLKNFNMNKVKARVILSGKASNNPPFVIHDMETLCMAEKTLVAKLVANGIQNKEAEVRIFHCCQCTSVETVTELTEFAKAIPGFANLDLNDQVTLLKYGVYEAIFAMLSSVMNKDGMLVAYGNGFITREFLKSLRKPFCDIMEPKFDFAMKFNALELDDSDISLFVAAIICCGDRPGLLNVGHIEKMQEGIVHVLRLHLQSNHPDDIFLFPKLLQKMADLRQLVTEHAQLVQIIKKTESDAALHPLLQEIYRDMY
# Outline: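 Reporter transcripts from GAL4-UAS units in transfected HepG2 were quantified 24 h after dosing. Detection used reverse transcription, PCR, fluorescent primer extension and capillary electrophoresis, with DMSO as baseline.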
# [19] = target: Peroxisome proliferator-activated receptor gamma (Homo sapiens) (UniProt P37231); test: ATG_PPARg_TRANS: Attagene TRANS-FACTORIAL HepG2 Assay for human Peroxisome Proliferator-activated Receptor-gamma (PPARg) (AID 2283007; active = hit-call score of the fitted dose curve at least 0.9, where 1 is the maximum)
# Chain of Peroxisome proliferator-activated receptor gamma (Homo sapiens) (P37231 whole entry, looked up): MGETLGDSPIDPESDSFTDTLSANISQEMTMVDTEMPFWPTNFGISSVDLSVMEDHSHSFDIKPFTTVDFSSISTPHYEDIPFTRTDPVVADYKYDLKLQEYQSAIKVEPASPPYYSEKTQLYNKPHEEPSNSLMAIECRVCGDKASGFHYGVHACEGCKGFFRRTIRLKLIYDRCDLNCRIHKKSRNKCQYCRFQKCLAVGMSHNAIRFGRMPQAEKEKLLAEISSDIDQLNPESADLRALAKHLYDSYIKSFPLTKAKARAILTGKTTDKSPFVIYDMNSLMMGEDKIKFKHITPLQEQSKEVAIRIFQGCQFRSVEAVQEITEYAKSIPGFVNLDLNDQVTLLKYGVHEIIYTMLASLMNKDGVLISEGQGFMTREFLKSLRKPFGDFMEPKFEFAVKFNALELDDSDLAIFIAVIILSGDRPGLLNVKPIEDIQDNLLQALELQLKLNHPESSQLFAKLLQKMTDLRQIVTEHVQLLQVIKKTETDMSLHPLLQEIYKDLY
# Outline: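 Human hepatoma HepG2, transient MRTU transfection, 24 h treatment. mRNA reporter signal by RT-PCR plus capillary electrophoresis, fluorescence detection; fitted for increase over DMSO negative control.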
compound,measurement,setting,value
CCN(CC)c1ccc2c(c1)Oc1cc(N(CC)CC)ccc1C21OC(=O)c2ccccc21,outcome,[1],inactive
same,outcome,[2],inactive
same,outcome,[3],inactive
same,outcome,[4],inactive
same,AC50,[5],34.8 µM (active)
same,outcome,[6],inactive
same,outcome,[7],inactive
same,AC50,[8],2.97 µM (active)
same,AC50,[9],11.2 µM (active)
same,outcome,[10],inactive
same,outcome,[11],inactive
same,outcome,[12],inactive
same,AC50,[13],5.03 µM (active)
same,AC50,[14],0.348 µM (active)
Cc1cnccn1,outcome,[1],inactive
same,outcome,[2],inactive
same,outcome,[3],inactive
same,outcome,[4],inactive
same,outcome,[5],inactive
same,outcome,[6],inactive
same,outcome,[7],inactive
same,outcome,[8],inactive
same,outcome,[9],inactive
same,outcome,[10],inactive
same,outcome,[11],inactive
same,outcome,[12],inactive
same,outcome,[15],inactive
same,outcome,[13],inactive
same,outcome,[14],inactive
same,outcome,[16],inactive
O=C(O)C(F)(F)OC(F)(F)C(F)(F)OC(F)(F)C(F)(F)OC(F)(F)F,outcome,[1],inactive
same,outcome,[2],inactive
same,outcome,[3],inactive
same,outcome,[4],inactive
same,AC50,[5],37.8 µM (active)
same,outcome,[6],inactive
same,outcome,[7],inactive
same,outcome,[8],inactive
same,outcome,[9],inactive
same,outcome,[17],inactive
same,outcome,[10],inactive
same,AC50,[18],15.4 µM (active)
same,outcome,[11],inactive
same,outcome,[12],inactive
same,outcome,[13],inactive
same,AC50,[19],17.9 µM (active)
same,outcome,[14],inactive
same,outcome,[16],inactive
CCOC(=O)CC(=O)C(F)(F)C(F)(F)F,outcome,[1],inactive
same,outcome,[2],inactive
same,outcome,[3],inactive
same,outcome,[4],inactive
same,outcome,[5],inactive
same,outcome,[6],inactive
same,outcome,[7],inactive
same,outcome,[8],inactive
same,outcome,[9],inactive
same,outcome,[17],inactive
same,outcome,[10],inactive
same,outcome,[12],inactive
same,outcome,[13],inactive
same,outcome,[14],inactive
OCC(F)(F)C(F)(F)C(F)(F)C(F)(F)C(F)(F)C(F)(F)CO,outcome,[1],inactive
same,outcome,[2],inactive
same,outcome,[3],inactive
same,outcome,[4],inactive
same,outcome,[5],inactive
same,outcome,[6],inactive
same,outcome,[7],inactive
same,outcome,[8],inactive
same,outcome,[9],inactive
same,outcome,[10],inactive
same,outcome,[18],inactive
same,outcome,[12],inactive
same,AC50,[13],15.6 µM (active)
same,outcome,[13],inactive
same,outcome,[19],inactive
same,outcome,[14],inactive
OCCC(O)CO (stereo unspecified),outcome,[1],inactive
same,outcome,[2],inactive
same,outcome,[3],inactive
same,outcome,[4],inactive
same,outcome,[5],inactive
same,outcome,[6],inactive
same,outcome,[7],inactive
NC(=O)C(F)(F)C(F)(F)C(F)(F)C(F)F,outcome,[1],inactive
same,outcome,[2],inactive
same,outcome,[3],inactive
same,outcome,[4],inactive
same,outcome,[5],inactive
same,outcome,[6],inactive
same,outcome,[7],inactive
same,outcome,[8],inactive
same,outcome,[9],inactive
same,outcome,[10],inactive
same,outcome,[18],inactive
same,outcome,[11],inactive
same,outcome,[12],inactive
same,outcome,[13],inactive
same,outcome,[19],inactive
same,outcome,[14],inactive
O=C(O)C(F)(F)C(F)(F)C(F)(F)OC(F)(C(F)(F)F)C(F)(F)F,outcome,[1],inactive
same,outcome,[2],inactive
same,outcome,[3],inactive
same,outcome,[4],inactive
same,AC50,[5],113 µM (active)
same,outcome,[6],inactive
same,outcome,[7],inactive
same,outcome,[8],inactive
same,outcome,[9],inactive
same,outcome,[10],inactive
same,AC50,[18],24.6 µM (active)
same,outcome,[11],inactive
same,outcome,[12],inactive
same,outcome,[13],inactive
same,outcome,[14],inactive
